From PubChem BioAssay (EPA / NIEHS)
Results filed as inconclusive are left out. The source made the active and inactive calls. Rule for the calls, unless noted: active = hit-call score of the fitted dose curve at least 0.9, where 1 is the maximum; inactive = score below 0.9.

Key:
[1] = CCTE_Mundy_HCI_Cortical_Synap_Neur_Matur_NeuriteLength: CCTE's Synaptogenesis and Neurite Maturation Assay in rat cortical cells for Neurite Length, Mundy Lab (AID 2284214)
Summary of the method: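 Neurite length quantified by automated high-content imaging of MAP2, synaptophysin and Hoechst staining. Rat cortical cells received chemical from DIV 7 to DIV 12 […], glial growth arrested by AraC at DIV 5; DMSO baseline.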

[2] = CCTE_Mundy_HCI_Cortical_Synap_Neur_Matur_SynapseCount: CCTE's Synaptogenesis and Neurite Maturation Assay in rat cortical cells for Synapse Count, Mundy Lab (AID 2284218)
Summary of the method: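 High-content imaging of synaptophysin puncta per MAP2-positive neuron (Hoechst nuclei) in rat cortical cells exposed DIV 7–12 after glial arrest with AraC at DIV 5; decrease relative to DMSO scored.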

[3] = CCTE_Mundy_HCI_Cortical_Synap_Neur_Matur_NeuriteCount: CCTE's Synaptogenesis and Neurite Maturation Assay in rat cortical cells for Neurite Count, Mundy Lab (AID 2284222);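 note: exposure from day 7 to day 12 in vitro with readout at day 12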
Summary of the method: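 Chemical exposure runs DIV 7–12 in rat cortical cultures, glia suppressed by AraC at DIV 5; measurement is at DIV 12. Imaging-derived neurite counts are fitted against DMSO baseline.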

[4] = CCTE_Mundy_HCI_Cortical_Synap_Neur_Matur_CellBodySpotCount: CCTE's Synaptogenesis and Neurite Maturation Assay in rat cortical cells for Cell Body Spot Count, Mundy Lab (AID 2284223)
Summary of the method: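 Rat primary cortical cultures received AraC at DIV 5 to arrest glia, were dosed with chemical at DIV 7 with media change, and were fixed at DIV 12 (288.33 h). Synaptophysin puncta on MAP2-positive cell bodies per neuron were counted by high-content imaging versus DMSO.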

[5] = CCTE_Mundy_HCI_hNP1_Pro_ResponderAvgInten: CCTE's Proliferation Assay in human neuroprogenitor cells, Mundy Lab (AID 2284224; active = hit-call score of the fitted dose curve at least 0.9, where 1 is the maximum)
Summary of the method: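 Proliferation was scored as BrdU labelling intensity in human neural progenitors derived from WA09 embryonic cells, measured 26.25 hours after chemical dosing. Activity was fitted relative to DMSO.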

[6] = UKN2_HCS_IMR90_cell_viability: Viability Assessment in the University of Konstanz (UKN) Leist Lab Neural Crest Cell Migration Assay in human induced IMR90 Pluripotent Stem Cells (UKN2) (AID 2284233);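 note: cells exposed to compound for 24 h after a 24 h migration phase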
Summary of the method: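 After calcein-AM/Hoechst staining, viability is quantified by high-content fluorescence imaging, relative to DMSO, in iPSC (IMR90)-derived neural crest cells. Exposure lasts 24 h, starting after a 24 h migration period on PLO/laminin/fibronectin coating.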

[7] = CCTE_Mundy_HCI_Cortical_NOG_BPCount: CCTE's Neurite Outgrowth Assay in rat cortical cells for Branch Point Count, Mundy Lab (AID 2284237)
Summary of the method: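 Measured 50.33 h after dosing, this morphology endpoint uses rat primary cortical cultures labelled for betaIII-tubulin. Branch points are quantified by high-content imaging, with DMSO as negative control and baseline.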

[8] = CCTE_Mundy_HCI_hNP1_Casp3_7: CCTE's Caspase-Glo 3/7 Assay in human neuroprogenitor cells for Apoptosis, Mundy Lab (AID 2284240)
Summary of the method: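 Apoptosis is scored by activated caspase-3/7 luminescence in WA09-derived neural progenitor cells, measured 26.5 h after chemical dosing. Values represent gain of signal relative to DMSO vehicle.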

[9] = CCTE_Mundy_HCI_hNP1_CellTiter: CCTE's Cell Titer-Glo 2 Assay in human neuroprogenitor cells for Viability, Mundy Lab (AID 2284241; active = hit-call score of the fitted dose curve at least 0.9, where 1 is the maximum)
Summary of the method: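 Human neural progenitor cells (hNP1, WA09-derived) were plated on poly-L-ornithine/laminin and grown 40 to 44 hours at 37 °C, 5% CO2 before chemical addition. Twenty-four hours later, ATP was measured by CellTiter-Glo luminescence; loss of signal versus DMSO indicates reduced viability.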

[10] = IUF_NPC2c_oligodendrocyte_migration_120hr: Leibniz Research Institute for Environmental Medicine (IUF) 120-hour Neural Progenitor Cell Migration Assay for Oligodendrocyte Migration (NPC2c) (AID 2284297);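 note: O4-positive oligodendrocyte migration distance divided by radial glia migration distance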
Summary of the method: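 Human fetal cortex-derived neural progenitor spheres (0.3 mm) were plated on poly-D-lysine/laminin in N2 differentiation medium and exposed to 7 concentrations for 120 h, with half-medium renewal at day 3. Oligodendrocyte migration distance was normalized to radial glia migration, relative to DMSO.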

[11] = IUF_NPC2a_radial_glia_migration_120hr: Leibniz Research Institute for Environmental Medicine (IUF) 120-hour Neural Progenitor Cell Migration Assay for Radial Glia Migration (NPC2a) (AID 2284298)
Summary of the method: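 Single 0.3 mm primary human fetal-cortex (GW 16-19) NPC spheres were plated on poly-D-lysine/laminin in N2 differentiation medium and exposed from day 0 for 120 h, half-medium refreshed day 3. Migration distance came from Hoechst nuclei-density imaging, relative to DMSO.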

[12] = IUF_NPC2b_neuronal_migration_120hr: Leibniz Research Institute for Environmental Medicine (IUF) 120-hour Neural Progenitor Cell Migration Assay for Neuron Migration (NPC2b) (AID 2284300)
Summary of the method: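 Primary human fetal cortex neural progenitor spheres (0.3 mm) plated on poly-D-lysine/laminin in N2 differentiation medium, exposed 120 h with half-medium refresh at day 3. TUBB3-stained neuron distance from sphere core, normalized to radial glia migration, versus DMSO.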

[13] = IUF_NPC3_neuronal_differentiation_120hr: Leibniz Research Institute for Environmental Medicine (IUF) 120-hour Neuronal Differentiation Assay (NPC3) (AID 2284301)
Summary of the method: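 Value is percent TUBB3-positive neurons among Hoechst-stained nuclei in the migration area, scored by trained CNN after 120 h differentiation. Primary hNPC spheres on poly-D-lysine/laminin, N2 medium, continuous dosing from day 0, half-refeed day 3; DMSO reference.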

[14] = IUF_NPC4_neurite_length_120hr: Leibniz Research Institute for Environmental Medicine (IUF) 120-hour Neuronal Morphology Assay for Neurite Length (NPC4) (AID 2284302)
Summary of the method: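 Neurite length, the mean in um across TUBB3-stained neurons, is derived by skeletonization of high-content images after 120 h differentiation. Compound exposure, 7 concentrations plus solvent control, ran from plating of hNPC spheres on poly-D-lysine/laminin, with medium half-replaced on day 3.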

[15] = IUF_NPC5_oligodendrocyte_differentiation_120hr: Leibniz Research Institute for Environmental Medicine (IUF) 120-hour Oligodendrocyte Differentiation Assay (NPC5) (AID 2284304; active = hit-call score of the fitted dose curve at least 0.9, where 1 is the maximum;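 note: primary human fetal neural progenitor spheres plated to migrate and differentiate; share of O4-positive cells among Hoechst nuclei found by CNN image analysis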)
Summary of the method: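 Primary human fetal (GW 16-19) neural progenitor spheres (0.3 mm) plated on poly-D-lysine/laminin in N2 differentiation medium, exposed from day 0 for 120 h with half-medium refresh at day 3; O4-positive cells as percent of Hoechst nuclei, CNN-identified, versus DMSO.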

[16] = IUF_NPC4_neurite_area_120hr: Leibniz Research Institute for Environmental Medicine (IUF) 120-hour Neuronal Morphology Assay for Neurite Area (NPC4) (AID 2284305; active = hit-call score of the fitted dose curve at least 0.9, where 1 is the maximum)
Summary of the method: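 Neurite area (pixels, nuclei excluded) of TUBB3-positive neurons from hNPC spheres differentiating 5 days under continuous exposure at 37 C, 5% CO2. High-content imaging; loss of signal versus DMSO control across 7 concentrations.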

[17] = IUF_NPC2-5_cytotoxicity_72hr: Cytotoxicity Assessment at 72 hours in the Leibniz Research Institute for Environmental Medicine (IUF) Neural Progenitor Cell Migration and Differentiation Assay for Cytotoxicity (NPC2-5) (AID 2284306; active = hit-call score of the fitted dose curve at least 0.9, where 1 is the maximum;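 note: LDH release into supernatant measured by resorufin fluorescence marking membrane damage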)
Summary of the method: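 Membrane-integrity cytotoxicity at 72 h, read as LDH-driven resorufin fluorescence in supernatant. hNPC spheres from fetal cortex differentiate on coated plates in N2 medium, 37C, 5% CO2; seven serial compound concentrations plus solvent control (DMSO ≤0.1%).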

[18] = IUF_NPC2-5_cytotoxicity_120hr: Cytotoxicity Assessment at 120 hours in the Leibniz Research Institute for Environmental Medicine (IUF) Neural Progenitor Cell Migration and Differentiation Assay (NPC2-5) (AID 2284307; active = hit-call score of the fitted dose curve at least 0.9, where 1 is the maximum)
Summary of the method: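 Human fetal neural progenitor spheres (0.3 mm, GW 16-19 cortex) were plated on poly-D-lysine/laminin in N2 differentiation medium and exposed for 120 h, with half-medium refresh at day 3. LDH release into supernatant was read by resorufin fluorescence.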

[19] = IUF_NPC2-5_cell_number_120hr: Cell Number Assessment at 120 hours in the Leibniz Research Institute for Environmental Medicine (IUF) Neural Progenitor Cell Migration and Differentiation Assay (NPC2-5) (AID 2284308);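 note: count of Hoechst-stained nuclei in migration zone around plated human neural progenitor spheres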
Summary of the method: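 Primary human fetal neural progenitor spheres (GW 16-19, 0.3 mm) plated on poly-D-lysine/laminin in N2 differentiation medium, exposed from day 0 for 120 h with half-medium refresh at day 3; Hoechst-positive nuclei counted in migration area versus DMSO control.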

[20] = IUF_NPC2-5_viability_120hr: Viability Assessment at 120 hours in the Leibniz Research Institute for Environmental Medicine (IUF) Neural Progenitor Cell Migration and Differentiation Assay (NPC2-5) (AID 2284312)
Summary of the method: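 Alamar blue resorufin fluorescence read after 5 days of differentiation, with compound present from day 0 and replenished at day 3. Primary hNPC spheres on laminin-coated plates, 37C; seven concentrations plus solvent control, fitted against DMSO.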

[21] = CCTE_Mundy_HCI_iCellGluta_NOG_NeuriteLength: CCTE's Neurite Outgrowth Assay in iCellGluta cells for Neurite Length, Mundy Lab (AID 2284318; active = hit-call score of the fitted dose curve at least 0.9, where 1 is the maximum)
Summary of the method: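 Automated high-content imaging of betaIII-tubulin (Alexa Fluor-488) and Hoechst-stained cells gave neurite length, normalized to the DMSO baseline.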

[22] = IUF_NPC1_cytotoxicity_72hr: Cytotoxicity Assessment at 72 hours in the Leibniz Research Institute for Environmental Medicine (IUF) Neural Progenitor Cell Proliferation Assay (NPC1) (AID 2284332; active = hit-call score of the fitted dose curve at least 0.9, where 1 is the maximum;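 note: rising LDH signal means more cytotoxicity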)
Summary of the method: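 Cytotoxicity by LDH membrane-integrity assay on medium supernatants, fluorescence via resazurin reduction, after 3-day single exposure of primary hNPC spheres at 37C, pH 7.2-7.6 with growth factors. Fitted upward against baseline.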

[23] = CCTE_Mundy_HCI_iCellGluta_NOG_NeuriteCount: CCTE's Neurite Outgrowth Assay in iCellGluta cells for Neurite Count, Mundy Lab (AID 2284342; active = hit-call score of the fitted dose curve at least 0.9, where 1 is the maximum;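 note: chemical exposure about 48 hours starting 2 hours after plating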)

Measured: outcome

CCOP(=S)(OCC)SCS(=O)C(C)(C)C (stereo not drawn)
inactive: [1] | [2] | [3] | [4] | [5] | [6] | [7] | [8] | [9] | [10] | [11] | [12] | [13] | [14] | [15] | [16] | [17] | [18] | [19] | [20] | [21] | [22] | [23]
